From PubChem BioAssay AID1159580 (chemical genetic matrix, 2015)
Values joined by “and” are separate entries in the source; they are usually repeats but may differ in a detail not shown here. Equal values may be shown once. The whole screen tested about 5,500 compounds, of which about 2,000 (36%) were called active. Roughly 18% stayed inconclusive and do not appear here. Cut-off read from the data, not from the text of the source: active = normalized growth mostly below about 0.91 (no sharp cut-off); inconclusive = no clear call, values can overlap the other calls; inactive = mostly above about 0.92. The list shows a part of the results.

Assay: chemical genetic growth profiling, strain panel (AID 1159580);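 note: tested at 20 µM; growth read once vehicle control cultures reached saturation at 30 °C; 1 = growth at the plate median or of vehicle wells; lower values mean less growth of the strain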
Conditions: S. cerevisiae deletion strains, growth OD
[1] = locus YAL013W, strain DEP1, active compounds read low
[2] = locus YBR229C, strain ROT2, active compounds read low
[3] = locus YCL061C, strain MRC1, active compounds read low
[4] = locus YDL101C, strain DUN1, active compounds read low
[5] = locus YDR150W, strain NUM1, active compounds read low
[6] = locus YEL061C, strain CIN8, active compounds read low
[7] = locus YGR078C, strain PAC10, active compounds read low
[8] = locus YHR030C, strain SLT2, active compounds read low
[9] = locus YHR087W, strain rtc3, active compounds read low
[10] = locus YJR043C, strain POL32, active compounds read low
[11] = locus YJR075W, strain HOC1, active compounds read low
[12] = locus YLR039C, strain RIC1, active compounds read low
[13] = locus YLR058C, strain SHM2 (second series), active compounds read low
[14] = locus YLR085C, strain ARP6, active compounds read low
[15] = locus YLR262C, strain YPT6, active compounds read low
[16] = locus YML094W, strain GIM5, active compounds read low
[17] = locus YMR219W, strain ESC1, active compounds read low
[18] = locus YMR263W, strain SAP30, active compounds read low
[19] = locus YNL153C, strain GIM3, active compounds read low
[20] = locus YNL298W, strain CLA4 (second series), active compounds read low
[21] = locus YNL322C, strain KRE1, active compounds read low
[22] = locus YNR030W, strain Alg12, active compounds read low
[23] = locus YPL055C, strain LGE1, active compounds read low
[24] = locus YPL241C, strain CIN2, active compounds read low
[25] = locus YPR135W, strain CTF4, active compounds read low

Measured: normalized growth

OC1(C(F)(F)F)CC(c2ccc3ccccc3c2)=NN1 (centres undefined)
active: [1] 0.205 | locus YAR019C, strain CDC15, active compounds read low 0.155 | locus YBL105C, strain PKC1, active compounds read low 0.336 | locus YBR135W, strain CKS1, active compounds read low 0.263 | locus YBR136W, strain MEC1, active compounds read low 0.339 | locus YBR160W, strain CDC28, active compounds read low 0.367 | [2] 0.223 | [3] 0.19 | locus YDL017W, strain CDC7, active compounds read low 0.373 | locus YDL028C, strain MPS1, active compounds read low 0.402 | [4] 0.215 and 0.164 | locus YDL108W, strain KIN28, active compounds read low 0.392 | locus YDL132W, strain cdc53, active compounds read low 0.234 | locus YDL214C, strain PRR2, active compounds read low 0.224 | locus YDR052C, strain DBF4, active compounds read low 0.302 | locus YDR054C, strain cdc34, active compounds read low 0.233 | [5] 0.397 | locus YDR226W, strain ADK1, active compounds read low 0.278 | locus YDR477W, strain SNF1, active compounds read low 0.146 | [6] 0.146 | locus YER123W, strain YCK3, active compounds read low 0.181 | locus YER133W, strain GLC7, active compounds read low 0.135 | locus YFL009W, strain cdc4, active compounds read low 0.17 | locus YFL029C, strain CAK1, active compounds read low 0.16 | locus YFR003C, strain YPI1, active compounds read low 0.405 | locus YFR019W, strain FAB1, active compounds read low 0.376 | locus YFR028C, strain CDC14, active compounds read low 0.226 | locus YGR040W, strain KSS1, active compounds read low 0.135 | locus YGR052W, strain FMP48, active compounds read low 0.15 | [7] 0.213 | locus YGR092W, strain DBF2, active compounds read low 0.198 | [8] 0.0763 and 0.104 | locus YHR079C, strain IRE1, active compounds read low 0.125 | locus YHR082C, strain KSP1, active compounds read low 0.141 | [9] 0.442 | locus YHR205W, strain SCH9, active compounds read low 0.138 | locus YIL147C, strain SLN1, active compounds read low 0.322 | locus YJL095W, strain BCK1, active compounds read low 0.115 | locus YJL128C, strain PBS2, active compounds read low 0.386 | locus YJL157C, strain FAR1, active compounds read low 0.301 | locus YJR016C, strain ILV3, active compounds read low 0.162 | [10] 0.245 | locus YJR066W, strain TOR1 (second series), active compounds read low 0.192 | locus YJR066W, strain TOR1, active compounds read low 0.125 | [11] 0.298 | locus YKL048C, strain ELM1, active compounds read low 0.285 | locus YKL067W, strain YNK1, active compounds read low 0.279 | locus YKL101W, strain HSL1, active compounds read low 0.251 | locus YKL190W, strain CNB1, active compounds read low 0.0734 | locus YKL193C, strain SDS22, active compounds read low 0.161 | locus YKL203C, strain TOR2, active compounds read low 0.13 | [12] 0.13 | [13] 0.274 | [14] 0.0695 | locus YLR113W, strain HOG1, active compounds read low 0.15 | locus YLR133W, strain CKI1, active compounds read low 0.27 | [15] 0.12 | locus YLR403W, strain SFP1, active compounds read low 0.0326 | locus YML070W, strain DAK1, active compounds read low 0.211 | [16] 0.192 | locus YMR001C, strain CDC5, active compounds read low 0.151 | locus YMR205C, strain PFK2 (second series), active compounds read low 0.218 | [17] 0.258 | [18] 0.298 | locus YMR277W, strain FCP1, active compounds read low 0.172 | locus YMR307W, strain GAS1, active compounds read low 0.13 | locus YNL006W, strain LST8, active compounds read low 0.2 | locus YNL020C, strain ARK1, active compounds read low 0.257 | [19] 0.239 | locus YNL161W, strain CBK1, active compounds read low 0.211 | locus YNL183C, strain NPR1, active compounds read low 0.115 | locus YNL207W, strain RIO2, active compounds read low 0.195 | locus YNL222W, strain SSU72, active compounds read low 0.225 | [20] 0.0831 | locus YNL307C, strain MCK1 (second series), active compounds read low 0.228 | [21] 0.571 | [22] 0.108 | locus YOL006C, strain TOP1, active compounds read low 0.1 | locus YOL078W, strain AVO1, active compounds read low 0.186 | locus YOL136C, strain PFK27, active compounds read low 0.211 | locus YOR061W, strain CKA2, active compounds read low 0.43 | locus YOR119C, strain RIO1, active compounds read low 0.129 | locus YOR231W, strain MKK1, active compounds read low 0.132 | locus YOR329C, strain SCD5, active compounds read low 0.203 | locus YPL031C, strain PHO85, active compounds read low 0.126 | [23] 0.157 | locus YPL153C, strain RAD53, active compounds read low 0.115 | locus YPL204W, strain HRR25, active compounds read low 0.13 | locus YPL209C, strain IPL1, active compounds read low 0.232 | [24] 0.108 | locus YPL256C, strain CLN2, active compounds read low 0.147 | locus YPR025C, strain CCL1, active compounds read low 0.248 | locus YPR106W, strain ISR1, active compounds read low 0.586 | locus YPR111W, strain DBF20, active compounds read low 0.715 | [25] 0.163 | strain NNK1, active compounds read low 0.492 | strain TSCII, active compounds read low 0.18

OC1(C(F)(F)F)CC(c2ccccc2)=NN1 (centres undefined)
inactive: [1] 0.974 | [2] 0.968 | [3] 0.978 | [4] 0.987 | locus YDL134C, strain PPH21, active compounds read low 0.984 | [5] 0.949 | [6] 1 | [7] 0.972 | [8] 1.08 | [9] 0.967 | locus YJL187C, strain SWE1, active compounds read low 1 | [10] 0.991 | [11] 0.915 | [12] 0.843 | [13] 0.961 | [14] 1.03 | [16] 1 | [17] 0.976 | [18] 0.976 | [19] 0.981 | [20] 0.989 | [21] 0.953 | [22] 1 | [23] 0.981 | [24] 1.02 | [25] 0.92
active: [15] 0.809
